# An excerpt weighted towards active compounds, which were near 11% of everything screened.
# Insulin prom inh: TRM-6 insulin promoter activity inhibition | TRM-6 cells (human fetal islet line), insulin promoter-eGFP reporter, imaging; reporter expression induced with tamoxifen | inhibition, % at 2 µM | 130,000 tested, 0.9% active | AID 1273;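 active means inhibition above the mean plus 3 SD, with well images judged a real hit on visual review, cut at about 60% in these data, passing the limit was not always enough; inconclusive means inhibition over the cutoff but images rejected on review; inactive means inhibition not above the cutoff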
# WT yeast gro inh: growth inhibition of WT yeast, mitochondrial fusion screen; mitochondrial fusion phenotypic screen, WT strain; inhibition, % at 10 µM; 190,000 tested, 2.1% active; in the data active means inhibition above about 58%; tested in S. cerevisiae
# Autophagy HCS: alters autophagy in cells; MEF GFP-LC3 puncta imaging; test concentration mostly 10 µM; 190,000 tested, 0.98% active; calls only at 10 µM (by protocol);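 active means percentage of spot-positive cells more than 3 SD above its plate mean, without a fluorescence outlier flag or 80% toxicity; inconclusive means no clear call, values can overlap the other calls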;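 further: spot-positive cell cutoff set from DMSO-treated cells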
# L major viab: Leishmania major promastigote growth inhibition; inhibition, % at 10 µM; 200,000 tested, 9% active; AID 1063; Leishmania major promastigotes, resazurin fluorescence viability; in the data active means inhibition above about 50%;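 further: promastigotes grown with compound for 44 hours at 28 °C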
# Insulin prom up: MIN6 insulin promoter up-regulation; MIN6 insulin promoter-GFP reporter, high-content imaging; hits give high values; 190,000 tested, 0.3% active; z-score at 5 µM;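 active means z-score above 3 at 5 µM with at least 500 cells counted in the well; inconclusive means wells under 500 cells, flagged as cytotoxic or low count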
# An asterisk follows results filed as active; i = inactive; ? = inconclusive; / = not tested or not shown; + = active, no number.
SMILES,Insulin prom inh,WT yeast gro inh,Autophagy HCS,L major viab,Insulin prom up
CCOC(=O)c1cnc(SC)nc1Oc1cccc(NS(=O)(=O)c2ccc(C)cc2)c1,-20.0,-1.6,+,10.6,-0.51
O=C(N/N=C/c1cc(Cl)cc([N+](=O)[O-])c1O)c1cc(-c2ccccn2)nc2ccccc12,/,/,/,/,0.54
Cc1ccc(-n2cc(CNCCN3CCOC3=O)c(-c3ccc(F)cc3)n2)cc1,/,17.4,i,19.0,0.09
CCN1CCCC1CNC(=O)c1c(O)c2c([nH]c1=O)CCCC2 (stereo unspecified),-31.2,0.4,i,52.2*,0.7
CCOC(=O)C1=C(C)OC(N)=C(C#N)C1c1cc2cc(C)ccc2nc1N1CCCCC1 (stereo unspecified),46.7,-10.7,i,13.4,0.69
CCOC(=O)c1cnc(Nc2nc3ccccc3o2)nc1CN1CCN(C)CC1,-10.3,19.5,i,76.5*,-0.1
CCCCN(C)C(=S)Nc1ccc2nc3n(c(=O)c2c1)CCCCC3,/,4.0,i,2.6,/
CCCCCOC(=O)c1ccc(NC(=O)c2ccco2)cc1,/,70.5*,i,-2.0,/
Cc1ccc(Oc2nc3c(C)cccn3c(=O)c2/C=C(\C#N)C(N)=O)cc1,/,/,/,/,-0.13
CCCc1nc2c(C)cc(C)cc2c(N)c1CC,51.9,8.8,i,98.0*,-0.74
CCOC(=O)C1CCN(Cc2ccc(OC)c(C)c2OC)CC1,/,-8.9,i,63.8*,-0.21
CCN(CC)c1ccc(N=Cc2ccc([N+](=O)[O-])o2)cc1,-30.0,31.6,i,91.2*,0.43
COc1ccc(/C=C/C(=O)Oc2ccc(C)c(C)c2)cc1OC,25.0,16.6,i,21.3,-0.48
OCCC1CN(Cc2cnc(-c3ccccc3)s2)CCN1C1CCCC1 (stereo unspecified),/,5.8,i,79.9*,0.12
Cc1[nH]n(-c2ncc(-c3ccccc3)s2)c(=O)c1C(c1ccc(Br)cc1)C(C#N)C#N (stereo unspecified),16.7,-4.5,i,80.8*,0.1
COc1ccccc1N(C(=O)c1cncc(Br)c1)c1nc(-c2ccc(C)cc2)cs1,/,32.7,i,12.0,/
O=C(CCl)NN=C(c1ccccc1)c1ccccc1,/,-7.2,i,100.3*,-0.15
COc1ccc(C(C)(C)C)cc1NC(=O)c1cncc(Br)c1,23.5,75.9*,i,-2.8,0.01
COc1ccc(C(=O)Nc2ccc(N3CCN(C(=O)C(C)C)CC3)cc2)cc1[N+](=O)[O-],/,-10.9,i,-6.4,0.31
O=S(=O)(c1ccc(N2CCN(CCO)CC2)nc1)N1CCCCC1,23.1,-1.6,i,60.2*,/
COc1ccc2cc3cc(C(=O)NCc4ccccn4)oc3nc2c1,-21.9,14.5,i,9.0,3.32*
Cc1ccc(Oc2ccc(-c3nc(N)nc(N)n3)cc2)cc1,-59.1,39.3,i,97.6*,0.14
O=C(CSc1ncnc2ccccc12)NCC(=O)c1ccccc1,35.7,-64.2,i,3.5,/
CCC(=O)N(Cc1cc2cc(C)c(C)cc2[nH]c1=O)C1CCCCC1,36.4,-3.4,i,17.4,-0.43
Cc1cccc(Cn2ccc(NC(=O)c3cccnc3)n2)c1,/,2.7,i,-1.5,1.53
SMILES,Insulin prom inh,WT yeast gro inh,Autophagy HCS,L major viab,Insulin prom up
CC(C)(C)NC(=O)Cn1c(=O)c(=O)n(Cc2ccccc2)c2ccc(Cl)cc21,33.3,-11.6,i,58.5*,0.06
CCOCCCNc1ncnc2c1[nH]c1ccccc12,63.9,-14.6,i,44.0,-7.95
CN(C)c1nn(C(=O)Nc2cccc(C(F)(F)F)c2)cc1-c1ccccc1,20.6,63.4*,i,4.3,0.2
CCOC(=O)Cn1c2c(c(=N)c3c1CCC3)CCC2,17.9,8.0,i,2.2,0.89
CCN1CCN(CCNC(=O)c2ccc(/C=C3/Sc4ccccc4N(Cc4ccccc4C)C3=O)cc2)CC1,-29.4,77.3*,i,100.2*,-1.21
O=C(Nc1ccc(N2CCCCC2)cc1)c1cc([N+](=O)[O-])cc([N+](=O)[O-])c1,20.0,9.9,+,65.6*,-0.65
Cn1cccc1/C=N/n1c(-c2ccc(Cl)cc2Cl)n[nH]c1=S,33.3,71.4*,i,-7.9,1.1
COC(=O)C1CCN(C2CC(=O)N(c3cc(C)cc(C)c3)C2=O)CC1 (stereo unspecified),52.4,3.2,i,6.9,0.57
COc1cccc(NC(=S)NCc2ccncc2)c1,3.6,0.5,i,68.2*,0.01
COc1ccc(C2SCC(=O)N2CC23CC4CC(CC(C4)C2)C3)cc1 (stereo unspecified),-37.0,76.3*,i,33.0,-0.41
CC/C(=N\NC(=O)C(N)=O)c1ccccc1O,-69.2,13.7,i,-5.6,0.38
Cc1ccsc1/C=N/NC(=O)CC(=O)NCC(C)C,11.1,3.1,i,-9.3,0.36
CCCCC(=O)NC(c1cccs1)c1cc(Cl)c2cccnc2c1O (stereo unspecified),/,-16.3,i,98.5*,-5.86
Cc1c(NC(=O)CSc2ncnc3ccccc23)c(=O)n(-c2ccccc2)n1C,/,-1.1,i,-4.5,-0.23
O=c1cc(CNc2ccc(Br)cc2)nc2sccn12,11.1,-15.6,i,70.7*,-0.08
Cc1nc2c(C)cccn2c1/C(O)=C1\C(=O)C(=O)N(CCN(C)C)C1c1ccco1 (stereo unspecified),/,/,/,/,-0.68
CCN(CC)S(=O)(=O)c1ccc(N2CCOCC2)c(NC(=O)C2CCCO2)c1 (stereo unspecified),/,/,/,/,1.39
COC(=O)CN(C#N)c1nc(NC(C)C)nc(NC(C)C)n1,/,-14.1,i,-0.4,0.43
COC(=O)C/C=C/[C@@H](C)[C@@H](/C=N/OC[C@@H](C)[C@H](OCc1ccccc1)C(C)C)NS(=O)(=O)c1ccc(C)cc1,-50.0,3.5,i,-2.5,-1.41
Cc1ccc(S(=O)(=O)Nc2ccc(C(=O)OCC(=O)N(CCC#N)c3ccccc3)cc2)cc1C,25.0,-5.2,i,0.4,/
Cc1ccc(CNC(=O)CSc2ccc(-c3ccco3)nn2)cc1,-6.5,3.2,i,63.0*,0.14
O=C(OCCN1C(=O)c2ccccc2C1=O)c1cccc(OC(F)F)c1,/,-10.7,i,0.5,-0.05
CCOC(=O)C(C(=O)Nc1nc2ccccc2s1)C1CCCCC1 (stereo unspecified),-66.7,14.6,i,85.5*,-1.27
CCc1nnc(NC(=O)C2CC(=O)N(Cc3ccccc3)C2)s1 (stereo unspecified),/,-10.2,i,-12.4,0.42
O=C(Nc1nnc(-c2ccco2)s1)C1CCCCC1,/,18.5,i,-5.2,1.6
SMILES,Insulin prom inh,WT yeast gro inh,Autophagy HCS,L major viab,Insulin prom up
CN(C(=O)COc1ccccc1C(=O)NCCOc1ccccc1)c1ccccc1,-37.5,3.8,i,21.0,?
OC1(c2ccccc2)CCN(Cc2ccccc2)CC1,25.0,15.2,i,82.9*,-0.53
Cn1ccnc1C1CCCCN1C(=O)c1cc(COc2ccc(F)cc2F)on1 (stereo unspecified),/,/,/,/,0.18
CCCCCCCC[n+]1cccc(C(=O)N(CC)CC)c1,-7.4,7.7,i,60.8*,0.35
CCC1(C)Cc2c(sc3nc(NN)n(C)c(=O)c23)CO1 (stereo unspecified),0.0,15.8,i,95.0*,-0.42
CCOc1ccc(/C=C/C(=O)Nc2cccc(C(C)=O)c2)cc1,-10.0,8.0,i,-4.4,-0.33
COc1ccc(C(=O)C2CCCN(S(=O)(=O)C(C)C)C2)c(C)c1 (stereo unspecified),/,-5.5,i,-7.3,/
COc1ccc(/C=N/Nc2ncnc3c2[nH]c2ccc(C)cc23)c(OC)c1OC,/,/,/,/,-1.19
CCC(c1nnnn1Cc1ccco1)N(Cc1ccccc1OC)Cc1cc2cc(C)ccc2[nH]c1=O (stereo unspecified),/,0.6,i,2.7,-4.61
CCOC(=O)c1c(NC(C)=O)sc2c(O)c(CN3CCN(CC)CC3)ccc12,85.7*,-9.0,i,-7.5,-0.84
